Source: PubChem BioAssay (NCI)
This is part of a sample that, as a whole, favours compounds with a hit. Of some 83,000 tested, about 20% had one in any assay.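 Negative percent growth values reflect cell death: -40 means 40% of the cells present at the start died, and -100 means all died.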 A number with no mark means an inactive call. Active and inactive are the calls of the source. The calls were made as follows: active = growth percent below 10; inactive = the rest.

system: PC-3 prostate; test: NCI-60 one-dose screen, 48 h (100 = growth as untreated, 0 = no growth, -100 = all killed); conditions: 10 µM

| Compound | growth |
| --- | --- |
| COc1cccc(O)c1O | 79.5% |
| CC(=O)/C(Cc1ccccc1)=N/O | 84.9% |
| C=CCNC(=O)c1ccc(OC)cc1 | 104% |
| C/C(=N/NC(N)=O)c1ccco1 | 76.3% |
| COCCOC(=O)c1ccc(C(C)C)cc1 | 82.9% |
| C[N+](C)=c1ccc2nc3c(cc(Nc4ccccc4)c4ccccc43)oc-2c1 | 47.3% |
| Cc1cccc(CO)c1 | 104% |
| Nc1nc(N)c(N=Nc2ccc(C(=O)O)cc2)c(N)n1 | 101% |
| COCCOCCCl | 84.5% |
| Nc1ncnc2[nH]ncc12 | 7.63% (active) |
| O=[N+]([O-])c1ccc(-c2ncc(-c3ccc(Br)cc3)o2)cc1 | 89.8% |
| CCOC(=O)CSc1c([N+](=O)[O-])ncn1C | 106% |
| CC(C)(O)C#CC#CC(C)(C)O | 99.3% |
| COc1cc(C2NC(=O)C(C#N)=C(Nc3cccc(C)c3)S2)ccc1O (stereo not drawn) | 97.6% |
| CCOC(=O)Nc1nn[nH]n1 | 96.8% |
| O=C(NN=C1CCCCC1)C(=O)NN=C1CCCCC1 | 89% |
| O=C(CCl)Nc1ccc2c(c1)C(=O)c1ccc(NC(=O)CCl)cc1C2=O | -22.1% (active) |
| CCCCOC(=O)c1ccc(C(C)C)cc1 | 84.7% |
| O=C(NC1CCCCC1)OCc1c(COC(=O)NC2CCCCC2)c(-c2ccc(Cl)c(Cl)c2)n2c1CCC2 | 55.1% |

| Compound | growth |
| --- | --- |
| N#CCCN(CCCN1CCOCC1)CN1C(=O)c2ccccc2C1=O | 105% |
| Cc1ccccc1N=C(c1ccccc1)C1C(=O)c2ccccc2C1=O | 59.8% |
| O=c1[nH]cc(Cl)cc1O | 82.2% |
| CC(C)OC(C(=O)O)c1ccccc1 (stereo not drawn) | 82.9% |
| CCCOC(=O)C(O)c1ccccc1 (stereo not drawn) | 101% |
| COc1ccccc1NC(=O)c1cc2cc(Br)ccc2cc1O | -35.3% (active) |
| OCCN1CCOCC1 | 109% |
| OCC1OC(OC2C(O)C(CO)OC2(CO)OC2OC(CO)C(O)C(O)C2O)C(O)C(O)C1O (stereo not drawn) | 98.5% |
| Cc1ccc(Cl)cc1NC(=O)N(C)CCO | 96% |
| CCOC(=O)C(O)C(O)C(=O)OCC (stereo not drawn) | 98% |
| O=c1cc(-c2ccccc2)nc2cc(-c3ccco3)[nH]n12 | 78.7% |
| S=c1[nH]ccn1-c1ccccc1Cl | 95.2% |
| C[N+](C)(C)C(=O)c1ccccc1 | 102% |
| CCc1ccc(/C(C#N)=C/C=C/c2ccccc2)cc1 | 19% |
| O=C(O)c1ccnc(Br)c1 | 86.1% |
| S=c1nn[nH]c2ccccc12 | 98.1% |
| O=[N+]([O-])c1ccc(CO)cc1 | 97.2% |
| O=C1C=C(O)C(=O)C=C1O | 101% |
| C#Cc1cccc(NC(=O)c2ccc(Cl)cc2Cl)c1 | 82.6% |
